The values that follow come from PubChem BioAssay AID463173 (ICCB-Longwood Screening Facility, Harvard Medical School, 2010).

Molecules are shown by their SMILES. The campaign covered roughly 52,000 compounds. About 4,300 (8.3%) were called active. Cut-off read from the data, not from the text of the source: active = survival mostly below about 52% (no sharp cut-off); inactive = mostly above about 56%. Only a selection was taken, and actives are over-represented in it overall.

The experiment deals with DeltatarO mutant. Description: growth inhibition of S. aureus wild type versus tarO mutant, primary screen, teichoic acid synthesis inhibitors, RN4220, OD600 (AID 463173). To be noted: OD600, 18 h, active compounds read low, screened at 18.75 µg/mL (by protocol).
With `COc1ccc(N2C(=O)CS(=O)(=O)C23C(=O)N(Cc2ccccc2F)c2ccccc23)cc1Cl` (stereo unspecified), the survival is 75% (inactive).
Next, `CCCc1cc(=O)[nH]c(Nc2ccc(C)c(O)c2)n1`: 57% (inactive).
As for `COc1cccc(-c2nnc(SCC(=O)N3CCc4ccccc43)o2)c1`, the figure is 70% (inactive).
As for `COc1ccc(OC)c(NS(=O)(=O)c2ccc(-n3cccn3)cc2)c1`, the figure is 95% (inactive); as for `Cc1cccc(C)c1NC(=O)c1csc2c1CCCC2`, 90% (inactive).
For `CCc1ccccc1N=C1SCC(=O)N1C`, the survival was 88% (inactive).
Take `Cc1ccc(NC(=O)CSc2nc3ccccc3nc2N2CCOCC2)cc1`: the survival was 54% (inactive).
As for `COc1ccc(-c2cc(C(=O)Nc3c(C)nn(Cc4ccc(F)cc4)c3C)no2)cc1OC`, the figure is 59% (inactive).
Next, `COC(=O)c1ccccc1NS(=O)(=O)c1cc2c(cc1C)N(C)CCO2`: 87% (inactive); `COc1ccc(NC(=O)CC2C(=O)N(c3ccc(OC)cc3)C(=O)N2Cc2ccc(OC)c(OC)c2)cc1` (stereo unspecified): 131% (inactive).
Consider `Cc1c(NC(=O)c2cc(=O)c3cc(Cl)ccc3o2)c(=O)n(-c2ccccc2)n1C`, for which the survival is 43% (active).
Regarding `COc1ccccc1N1CCN(S(=O)(=O)CCNC(=O)c2cc(=O)c3ccccc3o2)CC1`, the survival is 87% (inactive).
Next, `Cc1nn(CC(=O)NCc2ccccc2Br)c(=O)c2cc3occc3n12`: 132% (inactive); `Cc1ccc(C)c(NC(=O)C(=O)NCCc2csc3nc(-c4ccccc4C)nn23)c1`: 109% (inactive); `Cc1ccc2c(C)c(C(=O)N(Cc3ccc(N(C)C)cc3)Cc3ccco3)oc2c1C`: 87% (inactive).
Regarding `COC(=O)c1cc2oc(C)cc2n1Cc1cc(C)ccc1C`, the survival is -9% (active).
For `Cc1cccc(OC(C)C(=O)N2CCC(c3nc4ccccc4o3)CC2)c1C` (stereo unspecified), the survival is 75% (inactive).
Next, `COc1ccc(C(=O)Nc2ccc3oc(-c4ccc(OC)cc4)nc3c2)cc1`: 60% (inactive); `CCNC(=S)N1CCC(C(=O)c2ccc(Cl)cc2)CC1`: 84% (inactive); `COc1ccc(-c2nc3scc(CCNS(=O)(=O)c4c(C)cc(C)cc4C)n3n2)cc1OC`: 85% (inactive).
Next, `O=C(Nc1ccc(F)cc1)C1CCN(S(=O)(=O)c2ccc3c(c2)CCCN3C(=O)C2CCC2)CC1`: 73% (inactive).
In the case of `CCOc1ccccc1-c1nc(-c2ccc(-c3ccccc3)nc2OCC)no1`, the survival was 4% (active).
Consider `Cc1ccc2c(c1)N(CC(=O)Nc1ccccc1C(F)(F)F)C(=O)c1cccnc1O2`, for which the survival is 100% (inactive).
Consider `Cn1c(=O)oc2cc(S(=O)(=O)N3CCC(C(=O)NCc4ccccc4Cl)CC3)ccc21`, for which the survival is 125% (inactive).
As for `CCOC(=O)c1ccccc1NC(=O)Cn1ccn2nc(-c3ccc(OCC)cc3)cc2c1=O`, the figure is 115% (inactive); as for `COc1ccccc1C(OC(=O)c1ccco1)C(=O)NCC1CCCO1` (stereo unspecified), 85% (inactive).
